Measured values taken from PubChem BioAssay AID1986 (Sanford-Burnham Center for Chemical Genomics, 2009).
The whole screen tested about 290,000 compounds, of which about 890 (0.31%) were called active. Cut-off read from the data, not from the text of the source: active = inhibition mostly above about 52% (no sharp cut-off); inactive = mostly below about 76%. The list comes from a sample in which actives are over-represented; it also holds similar structures and randomly drawn compounds.

Experiment: inhibitors of HIV fusion peptide binding, primary screen, biochemical, uHTS, fluorescence dequenching (AID 1986)
Conditions: cell-free peptide binding, 30 min, stronger effect = higher value
[1] = measured here: repeat confirmation average inhibition, at 18.6 µM

Structure (SMILES) | inhibition (at 20 µM) | inhibition [1] [%]
CCOC(=O)C1CCN(C(=O)COc2ccc(S(=O)(=O)NC(C)C)cc2Cl)CC1 | -0.9% (inactive) | –
CCCOc1ccc(-c2cc(C(F)(F)F)c(C#N)c(SCC(=O)O)n2)cc1 | 29.9% (inactive) | –
COC(=O)CCCC1=CC2=CC(=O)C(C)(OC(=O)C3CCCC3)C(=O)C2=CO1 (configuration not stated) | 52.5% (inactive) | 24.7
Cc1ccc(C(=O)NN2C(=O)/C(=C/c3cccn3C)SC2=S)cc1 | 24.4% (inactive) | –
O=C(O)CCCCCN1C(=O)/C(=C\c2ccncc2)SC1=S | 6.4% (inactive) | –
Cc1c(NC(=O)c2ccc(Cl)s2)c(=O)n(-c2ccccc2)n1C | 0.5% (inactive) | –
CC(C)P(=O)(Cc1cccc(C#N)c1)C(C)C | 3.5% (inactive) | –
CCCNC(=O)Cn1c(=O)/c(=C\c2ccc(-c3cccc([N+](=O)[O-])c3)o2)s/c1=C\C(=O)C(C)(C)C | 23.1% (inactive) | –
CN(C)c1ccc(N=Nc2nc3ccccc3n2C)cc1 | -6% (inactive) | –
Cc1cc(C2C(C#N)=C(N)SC(N)=C2C#N)c(C)s1 | 51.9% (active) | 68.2
O=C(N/N=C/c1cccc([N+](=O)[O-])c1)c1cc(-c2ccc3c4c(cccc24)CC3)n[nH]1 | -6.3% (inactive) | –
CCCCOC(=O)Cn1c2ccc(OC)cc2c2nc3ccccc3nc21 | 53.3% (active) | 57.8
COc1ccc(NC(=O)CC2Nc3cccc4cccc(c34)NC2=O)cc1 (configuration not stated) | 51.5% (inactive) | -2.3
O=C(CN(Cc1ccc(F)cc1)C(=O)CNS(=O)(=O)c1ccc(F)cc1)NCc1ccco1 | 1.3% (inactive) | –
Cc1ccc(S(=O)(=O)Nc2nc(-c3ccccc3)cs2)cc1 | 6.9% (inactive) | –
O=C(O)CCCCCCCC(=O)O | -0.3% (inactive) | –
O=C(CNC(=O)c1ccco1)OCC(=O)c1ccc([N+](=O)[O-])cc1 | -0.7% (inactive) | –
CCC(C)NC(=O)C1CCC(CNS(=O)(=O)c2ccccc2)CC1 (configuration not stated) | -0.4% (inactive) | –
CC1=NN(c2nc(-c3ccc(Cl)cc3)cs2)C(=O)C1 | -1.9% (inactive) | –
O=C(CCCN1C(=O)/C(=C\c2ccco2)SC1=S)Nc1ccc(O)cc1C(=O)O | 72% (inactive) | 13
CCOC(=O)CCSc1nc(C(C)(C)C)cc(C(F)(F)F)c1C#N | -0.1% (inactive) | –

Structure (SMILES) | inhibition (at 20 µM) | inhibition [1] [%]
COc1c(Br)cc(/C=N/n2c(-c3ccccc3)n[nH]c2=S)c(O)c1Br | 44.2% (inactive) | –
O=C(NC(=S)NC1CCSC1=O)c1ccc([N+](=O)[O-])cc1 (configuration not stated) | -1.4% (inactive) | –
O=C(O)CN1C(=O)/C(=C\C(Br)=C\c2ccccc2)SC1=S | 62.6% (active) | –
Cc1ccc(C(=O)NCc2ccc3c(c2)OCO3)c(C)c1 | 0.4% (inactive) | –
COc1ccc(/C=C2\SC(c3ccc(C)cc3)=NC2=O)cc1OC | 97.6% (active) | 176
COCCN(C(=O)C1CCC1)c1nnc(-c2cccnc2)s1 | -0.2% (inactive) | –
COc1ccc(-c2csc(/C(C#N)=C\c3ccc(O)c([N+](=O)[O-])c3)n2)cc1OC | 62.9% (inactive) | 9.1
Cc1cc[n+](-c2nc3ccccc3nc2[N-]S(=O)(=O)c2ccccc2)cc1 | 12.1% (inactive) | –
COc1cc(/C=C2\C(=N)N3N=CSC3=NC2=O)ccc1OS(=O)(=O)c1ccccc1 | 10% (inactive) | –
CCOC(=O)C(C)N1C(=O)S/C(=C\c2ccc(-c3ccccc3C(=O)O)o2)C1=O (configuration not stated) | 22.7% (inactive) | –
O=C(O)c1cc(-c2ccc(/C=c3\sc4nc5ccc(Br)cc5n4c3=O)o2)ccc1Cl | 68.1% (active) | –
O=C1S/C(=C\C=C\c2ccco2)C(=O)N1c1ccccc1 | 54.9% (inactive) | -0.6
Cc1cc(C)cc(N(C(C)C(=O)N2CCCC2)S(C)(=O)=O)c1 (configuration not stated) | 2.9% (inactive) | –
N#Cc1c(-c2ccco2)cc(-c2ccccc2)[nH]c1=O | 50.8% (inactive) | 12.4
O=C(/C=C/c1ccco1)Nc1cccnc1Cl | 7.4% (inactive) | –
CC(C)NC(=O)/C(C#N)=C/c1ccc(N(C)C)o1 | 82.3% (active) | 64.2
CCCCC1=CC2=CC(=O)C(C)(OC(=O)C3CCCC3)C(=O)C2=CO1 (configuration not stated) | 68.3% (active) | –
CCN(CC)c1ccc(-c2nc3cnccc3n2C)cc1 | 0.4% (inactive) | –
CCc1nnc(SCC(=O)N2CCCC(N3CCN(c4ccccc4C)CC3)C2)o1 (configuration not stated) | -0.2% (inactive) | –
COc1ccc(/C=c2\sc3nc(-c4ccccc4OC)nn3c2=O)c(OC)c1 | 11.2% (inactive) | –
CCCc1ccc(Oc2coc3cc(OCC(=O)Nc4ccccc4C)ccc3c2=O)cc1 | -2.2% (inactive) | –
